IDE exosite inh – exo-site inhibitors of human insulin-degrading enzyme; actives 6.3% (n = 17,000); z-score at 20 µM; purified IDE, FL-6b probe fluorescence polarization; hits give low values;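 active means z-score of -3 or lower, meaning strong loss of probe binding signal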;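 further: His-tagged human IDE residues 42-1019 made in E. coli with 30 nM FL-6b probe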
Target sequence (P14735 42-1019 limits assumed): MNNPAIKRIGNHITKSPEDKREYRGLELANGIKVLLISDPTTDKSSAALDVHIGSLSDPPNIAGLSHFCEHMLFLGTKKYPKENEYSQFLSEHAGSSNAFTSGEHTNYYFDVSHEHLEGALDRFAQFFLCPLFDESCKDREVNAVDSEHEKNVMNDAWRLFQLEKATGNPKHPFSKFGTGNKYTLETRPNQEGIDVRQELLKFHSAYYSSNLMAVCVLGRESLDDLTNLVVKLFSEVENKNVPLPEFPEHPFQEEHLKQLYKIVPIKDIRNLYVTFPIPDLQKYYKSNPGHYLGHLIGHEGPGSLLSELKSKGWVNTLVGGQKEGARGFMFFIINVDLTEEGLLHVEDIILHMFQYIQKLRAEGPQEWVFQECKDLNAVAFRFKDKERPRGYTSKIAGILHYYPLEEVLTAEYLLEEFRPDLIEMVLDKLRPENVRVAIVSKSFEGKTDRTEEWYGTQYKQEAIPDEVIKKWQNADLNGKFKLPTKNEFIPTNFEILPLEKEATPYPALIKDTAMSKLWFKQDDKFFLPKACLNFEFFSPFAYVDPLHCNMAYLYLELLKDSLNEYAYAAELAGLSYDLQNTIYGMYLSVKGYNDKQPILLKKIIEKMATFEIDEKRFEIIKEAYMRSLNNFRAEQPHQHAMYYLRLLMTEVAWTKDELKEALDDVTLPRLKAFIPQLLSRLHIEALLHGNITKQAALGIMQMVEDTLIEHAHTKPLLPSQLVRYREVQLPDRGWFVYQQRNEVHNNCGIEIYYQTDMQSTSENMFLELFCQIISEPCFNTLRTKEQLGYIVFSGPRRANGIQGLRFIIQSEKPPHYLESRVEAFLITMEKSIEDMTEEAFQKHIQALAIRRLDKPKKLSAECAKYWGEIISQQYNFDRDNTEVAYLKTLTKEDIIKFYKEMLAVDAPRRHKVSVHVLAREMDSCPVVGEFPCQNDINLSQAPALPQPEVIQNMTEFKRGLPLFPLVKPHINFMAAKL
Active calls of the source: *; ! = not active in a repeat. The entries come from a sample that favours hits as a whole.

SMILES	IDE exosite inh
O=C(Nc1ccc2c(c1)[C@@H]1C[C@@H](CC(=O)N3CCc4ccccc4C3)O[C@@H](CO)[C@@H]1O2)c1ccc2c(c1)OCO2	-0.93
Cc1ccccc1-c1ccc(C2[C@@H]3CN(S(=O)(=O)Cc4ccccc4)C[C@H]2N3)cc1 (stereo partly specified)	-2.4
CO[C@@H]1CN(C)C(=O)c2cc(NC(C)=O)ccc2OC[C@@H](C)N(Cc2ccncc2)C[C@@H]1C	0.27
CS(=O)(=O)N1CC(=O)N2[C@H](CO)[C@H](c3ccc(C#CCc4ccccc4)cc3)[C@@H]2C1	0.97
O=C(NC1CCCC1)N1CCCCN2[C@@H](CO)[C@@H](c3ccc(-c4ccccc4)cc3)[C@@H]2C1	-7*
O=C(c1ccc(F)cc1)N1CCCCN2[C@H](CO)[C@H](c3ccc(C#CC4(O)CCCC4)cc3)[C@H]2C1	-3.2*
COc1ccccc1C#Cc1ccc([C@@H]2[C@H]3CN(CCC(F)(F)F)CCCCN3[C@H]2CO)cc1	-7.8*
N#C[C@@H]1[C@H](c2ccccc2)[C@@H](CO)N1C(=O)CN1CCOCC1	1.6
CC(C)C#Cc1ccc([C@H]2[C@@H](CO)N3C(=O)CN(C(=O)c4ccc5c(c4)OCO5)C[C@H]23)cc1	-1.5
CCCC#Cc1ccc([C@H]2[C@@H](CO)N3C(=O)CN(C(=O)Cc4cccnc4)C[C@@H]23)cc1	-0.66
CCC(=O)N1CC(=O)N2[C@@H](CO)[C@H](c3ccc(C#CC4CCCCC4)cc3)[C@@H]2C1	3.6
Cc1cccc(-c2ccc([C@@H]3[C@H](CO)N4CCCCN(Cc5cncnc5)C[C@@H]34)cc2)c1	-7.5*
CCC(=O)N1CCCCN2[C@H](CO)[C@H](c3ccc(/C=C/c4ccccc4)cc3)[C@@H]2C1	-7.3*
COCC(=O)N1[C@H](C#N)[C@H](c2ccccc2-c2cccc(F)c2)[C@@H]1CO	3.3
CCCNC(=O)C[C@H]1CC[C@@H]2[C@H](COC[C@H](O)CN2C(=O)c2ccc(F)cc2)O1	-0.26
C[C@H](NC(=O)[C@@H]1[C@@H](CO)[C@@H]2Cn3c(cccc3=O)[C@@H]2N1CCC(F)(F)F)c1ccccc1	0.7
COc1cccc(C(=O)Nc2ccc3c(c2)C(=O)N(C)[C@@H]2CC[C@H](CC(=O)NCc4ccc(F)cc4)O[C@@H]2CO3)c1	0.74
COc1ccc(-c2ccccc2[C@@H]2[C@@H](C#N)N(C(=O)c3cccnc3)[C@@H]2CO)cc1	0.49
COc1ccccc1C#Cc1ccc([C@H]2[C@H]3CN(S(C)(=O)=O)CCCCN3[C@H]2CO)cc1	-9.8*
CCCNC(=O)N[C@@H]1C=C[C@H](CC(=O)N2CCN(C)CC2)O[C@H]1CO	0.51
COc1ccccc1-c1ccc([C@H]2[C@@H](C#N)N(C(=O)C3CC3)[C@H]2CO)cc1	-5.3*
O=C(CC1CC1)N1CC(=O)N2[C@H](CO)[C@@H](c3ccc(C#Cc4ccc(F)cc4)cc3)[C@H]2C1	0.27
O=C(c1ccc(F)cc1)N1CC(=O)N2[C@H](CO)[C@@H](c3ccc(C#CC4CC4)cc3)[C@@H]2C1	1.4
COc1cccc(-c2ccc([C@@H]3[C@H]4CN(C(=O)NC(C)C)CC(=O)N4[C@H]3CO)cc2)c1	-12*
OC[C@@H]1[C@H](c2ccc(C#Cc3ccccc3F)cc2)[C@H]2CN(CC3CCOCC3)CCCCN12	-2.3
SMILES	IDE exosite inh
Cc1cccc(-c2ccc([C@@H]3[C@H]4CN(S(=O)(=O)c5cn(C)cn5)CCCCN4[C@H]3CO)cc2)c1	-6.1*
O=C(c1ccccn1)N1CC(=O)N2[C@H](C1)[C@H](c1ccc(C#Cc3ccccc3)cc1)[C@@H]2CO	-6.4*
O=C(CC1CC1)N1CC(=O)N2[C@@H](CO)[C@H](c3ccc(C#Cc4cccc(F)c4)cc3)[C@@H]2C1	-1.5
O=C(NC[C@H]1N[C@H](CO)[C@@H]1c1ccc(-c2ccccc2)cc1)C1CCC1	-3.5*
CCCC#Cc1ccc([C@H]2[C@@H](C#N)N(C(=O)C3CCCC3)[C@@H]2CO)cc1	1.3
COc1ccc(-c2ccc([C@H]3[C@H](CO)N4C(=O)CN(C(=O)C5CCC5)C[C@@H]34)cc2)cc1	1.7
COc1ccccc1-c1ccc([C@@H]2[C@@H](C#N)N(C(=O)c3cccc(F)c3)[C@@H]2CO)cc1	-13*
O=C1CN(S(=O)(=O)Cc2ccccc2)C[C@@H]2[C@H](c3ccc(C#Cc4cccc(F)c4)cc3)[C@@H](CO)N12	4.4
OC[C@@H]1[C@@H](c2ccc(C#Cc3cccnc3)cc2)[C@@H]2CN(Cc3ccccc3F)CCCCN12	-0.035
CNC(=O)C[C@@H]1CC[C@@H]2[C@H](COC[C@H](O)CN2Cc2ccccc2F)O1	0.32
O=S(=O)(c1ccccc1F)N1CCCCN2[C@H](CO)[C@H](c3ccc(-c4cccnc4)cc3)[C@H]2C1	-0.75
Cc1ccccc1S(=O)(=O)N1CCCCN2[C@H](CO)[C@@H](c3ccc(-c4cncnc4)cc3)[C@@H]2C1	-4.6*
CCCC#Cc1ccc([C@H]2[C@H](CO)N3CCCCN(Cc4cncnc4)C[C@@H]23)cc1	2.3
C[C@@H]1CN([C@@H](C)CO)C(=O)c2ccccc2-c2ccccc2CO[C@H]1CN(C)S(=O)(=O)c1cccs1	-0.18
COc1cccc(-c2ccc([C@@H]3[C@@H](CO)N4C(=O)CN(C(=O)c5ccncc5)C[C@H]34)cc2)c1	1.7
COc1cccc(C#Cc2ccc([C@@H]3[C@@H](CO)N4C(=O)CN(C(=O)c5ccncc5)C[C@H]34)cc2)c1	-1.5
Cc1noc(C)c1NC(=O)Nc1ccc2c(c1)C(=O)N(C)[C@H]1CC[C@H](CC(=O)N[C@@H]3CCN(Cc4ccccc4)C3)O[C@H]1CO2	-0.8
CC(C)(O)C#Cc1ccc([C@@H]2[C@H](CO)N3CCCCN(C(=O)c4cccnc4)C[C@@H]23)cc1	0.94
CC(C)NC(=O)Nc1ccc2c(c1)C(=O)N([C@@H](C)CO)C[C@@H](C)[C@H](CN(C)C(=O)C1CCCCC1)OCCCC[C@@H](C)O2	0.46
C/C=C/c1ccc([C@H]2[C@@H](CO)N(S(C)(=O)=O)[C@@H]2CN(CC)C(=O)CC)cc1	2.8
CS(=O)(=O)N1CCCCN2[C@H](C1)[C@H](c1ccc(C3=CCCC3)cc1)[C@@H]2CO	3
N#C[C@H]1[C@H](c2ccccc2)[C@@H](CO)N1C(=O)c1ccc2c(c1)OCO2	-1.1
Cc1ccc(-c2ccccc2[C@H]2[C@@H](C#N)N(S(C)(=O)=O)[C@@H]2CO)cc1	0.064
COCC(=O)N1CCCCN2[C@@H](CO)[C@H](c3ccc(-c4ccccc4)cc3)[C@@H]2C1	0.00094
O=C(C1CCC1)N1CC(=O)N2[C@H](C1)[C@H](c1ccc(-c3cccnc3)cc1)[C@@H]2CO	0.94
CCC(=O)N(C)C[C@H]1[C@@H](c2ccc(-c3cccnc3)cc2)[C@@H](CO)N1C(C)=O	-0.32
COc1ccccc1C#Cc1ccc([C@H]2[C@@H](C#N)N(C(=O)C3CC3)[C@@H]2CO)cc1	-5.3*
